Assay in all cases: universal protein binding microarray (PBM); transcription factors of Arabidopsis thaliana; high values mean tight binding
Common to all, as to settings: protein: recombinant; tags: GST; chain copies: 2; dsDNA, one strand shown

Assay [1] concerns the target T1, GST-ANAC092(1-176) (Arabidopsis thaliana, UniProt Q9FKA0 1-176).
T1 sequence: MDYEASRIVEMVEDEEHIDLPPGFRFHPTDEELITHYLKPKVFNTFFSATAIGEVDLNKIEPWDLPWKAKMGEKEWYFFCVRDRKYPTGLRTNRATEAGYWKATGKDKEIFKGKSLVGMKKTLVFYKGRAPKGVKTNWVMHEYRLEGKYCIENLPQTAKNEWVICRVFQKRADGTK
The method, boiled down: (§1)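 Protein amounts were determined by A280 or anti-GST western blot after glutathione–Sepharose 4B purification of GST-tagged proteins induced in cells, with zinc acetate included for zinc-finger proteins. Duplicate runs at 200 to 500 nM final were done on custom all-10-mer Agilent 4 × 180K arrays made double-stranded by primer extension. The normalised enrichment score (E-score) over gapped and ungapped 8-mers is the measure of binding.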

Assay [2] addresses GST-NTL6(1-168) (Arabidopsis thaliana, UniProt Q9SCK6 1-168). In short, it runs like this:
as §1

In assay [3] the target is T2, GST-ANAC019 NAC domain (Arabidopsis thaliana, UniProt Q9C932 14-162).
T2 sequence: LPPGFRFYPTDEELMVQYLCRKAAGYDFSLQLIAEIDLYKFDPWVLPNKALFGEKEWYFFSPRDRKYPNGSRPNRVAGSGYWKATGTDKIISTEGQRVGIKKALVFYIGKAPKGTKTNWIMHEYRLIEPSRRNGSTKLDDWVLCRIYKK
The method, boiled down:
as §1

Assay [4] addresses T3, GST-ANAC055(1-171) (Arabidopsis thaliana, UniProt Q9LDY8 1-171).
T3 sequence: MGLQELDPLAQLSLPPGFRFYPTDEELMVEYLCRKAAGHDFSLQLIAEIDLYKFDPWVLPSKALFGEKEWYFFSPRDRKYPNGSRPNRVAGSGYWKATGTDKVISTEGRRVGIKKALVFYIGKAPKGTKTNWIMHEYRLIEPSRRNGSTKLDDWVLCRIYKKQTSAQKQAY
In short, it runs like this: as §1

The target in assay [5] is T4, GST-ATAF1 NAC domain (Arabidopsis thaliana, UniProt Q39013 7-158).
T4 sequence: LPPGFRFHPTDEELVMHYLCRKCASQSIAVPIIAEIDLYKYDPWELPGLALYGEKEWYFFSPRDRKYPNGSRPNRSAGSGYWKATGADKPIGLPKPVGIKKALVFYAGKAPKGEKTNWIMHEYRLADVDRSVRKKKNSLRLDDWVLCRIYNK
In short, it runs like this:
as §1

For assay [6], the target named is T5, GST-ANAC092(1-285) full length (Arabidopsis thaliana, UniProt Q9FKA0 1-285).
T5 sequence: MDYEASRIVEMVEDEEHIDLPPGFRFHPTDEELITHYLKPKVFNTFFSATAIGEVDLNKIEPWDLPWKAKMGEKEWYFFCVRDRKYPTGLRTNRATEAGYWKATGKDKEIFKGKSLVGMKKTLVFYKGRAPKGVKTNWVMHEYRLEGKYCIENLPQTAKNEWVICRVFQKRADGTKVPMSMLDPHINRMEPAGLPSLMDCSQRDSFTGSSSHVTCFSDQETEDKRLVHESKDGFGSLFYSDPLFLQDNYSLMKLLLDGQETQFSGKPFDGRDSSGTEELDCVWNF
In short, it runs like this: as §1

The target of assay [7] is T6, GST-NAP(1-166) (Arabidopsis thaliana, UniProt O49255 1-166).
T6 sequence: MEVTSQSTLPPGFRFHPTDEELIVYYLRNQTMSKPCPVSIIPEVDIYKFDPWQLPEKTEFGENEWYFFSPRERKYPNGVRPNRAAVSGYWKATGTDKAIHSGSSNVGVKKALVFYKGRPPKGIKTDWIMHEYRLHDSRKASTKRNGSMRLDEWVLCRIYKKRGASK
The method, boiled down:
as §1

Assay [8] concerns the target T7, GST-NST2(1-184) (Arabidopsis thaliana, UniProt Q9M274 1-184).
T7 sequence: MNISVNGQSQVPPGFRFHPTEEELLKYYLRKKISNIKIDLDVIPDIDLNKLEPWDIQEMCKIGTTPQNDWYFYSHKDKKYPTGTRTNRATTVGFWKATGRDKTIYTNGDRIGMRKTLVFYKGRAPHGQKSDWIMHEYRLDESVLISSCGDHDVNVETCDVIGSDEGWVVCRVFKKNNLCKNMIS
In short, it runs like this:
as §1

The target of assay [9] is T8, GST-NTL8 NAC domain (Arabidopsis thaliana, UniProt Q9XIN7 14-156).
T8 sequence: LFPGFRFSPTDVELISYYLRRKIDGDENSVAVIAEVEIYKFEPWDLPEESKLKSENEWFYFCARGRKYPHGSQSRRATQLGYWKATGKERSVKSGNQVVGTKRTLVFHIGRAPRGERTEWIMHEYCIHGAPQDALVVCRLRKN
In short, it runs like this: as §1

Assay [10] addresses T9, GST-SND1(1-203) (Arabidopsis thaliana, UniProt Q9LPI7 1-203).
T9 sequence: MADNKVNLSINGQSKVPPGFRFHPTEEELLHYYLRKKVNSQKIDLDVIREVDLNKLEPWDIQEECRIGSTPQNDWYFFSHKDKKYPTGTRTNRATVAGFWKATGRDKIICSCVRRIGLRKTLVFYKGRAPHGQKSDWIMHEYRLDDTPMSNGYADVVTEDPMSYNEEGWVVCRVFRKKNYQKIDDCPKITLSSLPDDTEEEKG
The method, boiled down:
as §1

Assay [11] deals with T10, GST-VND3 NAC domain (Arabidopsis thaliana, UniProt Q9FH59 12-162).
T10 sequence: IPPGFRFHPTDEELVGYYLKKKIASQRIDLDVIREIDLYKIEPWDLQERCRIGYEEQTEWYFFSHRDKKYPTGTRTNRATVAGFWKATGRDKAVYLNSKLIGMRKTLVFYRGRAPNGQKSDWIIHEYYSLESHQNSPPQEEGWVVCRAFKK
In short, it runs like this:
as §1

Assay [12] addresses T11, GST-VND7 NAC domain (Arabidopsis thaliana, UniProt Q9C8W9 9-158).
T11 sequence: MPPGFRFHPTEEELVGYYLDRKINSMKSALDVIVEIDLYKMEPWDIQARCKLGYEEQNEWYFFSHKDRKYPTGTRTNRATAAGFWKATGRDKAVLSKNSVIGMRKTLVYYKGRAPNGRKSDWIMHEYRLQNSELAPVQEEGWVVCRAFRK
The method, boiled down: as §1

Sequence of GST-NTL6(1-168) (Q9SCK6 1-168): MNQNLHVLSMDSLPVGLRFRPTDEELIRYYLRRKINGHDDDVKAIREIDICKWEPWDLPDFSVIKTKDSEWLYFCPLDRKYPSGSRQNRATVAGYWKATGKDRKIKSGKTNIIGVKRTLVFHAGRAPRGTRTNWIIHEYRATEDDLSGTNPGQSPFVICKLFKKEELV

Regarding CGTTTCCC, the binding signal is 0.244 E-score in assay [1]; 0.14 E-score in assay [2]; 0.176 E-score in [3]; 0.176 E-score in [4]; 0.108 E-score in assay [5]; 0.274 E-score in assay [6]. In addition, the binding signal came to 0.28 E-score in [7]; 0.0635 E-score in assay [8]; 0.422 E-score in assay [9]; 0.265 E-score in assay [10]; 0.179 E-score in assay [11]; 0.186 E-score in assay [12].

With GTTACTTA, the binding signal in [1] is 0.306 E-score; in assay [2] it was 0.461 E-score; in [3], 0.0988 E-score; in assay [4] it was 0.117 E-score; in [5], 0.256 E-score; in [6] it was 0.374 E-score. In addition, the binding signal in [7] was determined as 0.113 E-score; in assay [8], 0.25 E-score; in assay [9], 0.286 E-score; in [10] it was 0.41 E-score; in assay [11], 0.263 E-score; in [12], 0.248 E-score.

Regarding AAGCAAAG, the binding signal turned out to be 0.302 E-score in assay [1]; 0.342 E-score in [2]; 0.176 E-score in [3]; 0.125 E-score in [4]; 0.0761 E-score in [5]; 0.369 E-score in [6]. The binding signal in [7] came out at 0.11 E-score; in [8] it was 0.278 E-score; in [9] it was 0.222 E-score; in assay [10], 0.403 E-score; in [11], 0.198 E-score; in [12], 0.25 E-score.

On to GTACGCTA, for which the binding signal in assay [1] worked out at 0.428 E-score; in assay [2] it was 0.0905 E-score; in assay [3] it was 0.124 E-score; in [4], 0.165 E-score; in assay [5], 0.238 E-score; in [6], 0.449 E-score. Further, the binding signal in [7] was 0.219 E-score; in assay [8], 0.288 E-score; in [9], 0.129 E-score; in assay [10], 0.447 E-score; in assay [11] it was 0.15 E-score; in assay [12] it was 0.233 E-score.

In the case of CGAGGAAA, the binding signal came to 0.0746 E-score in assay [1]; 0.138 E-score in assay [2]; 0.0533 E-score in assay [3]; 0.139 E-score in [4]; 0.152 E-score in assay [5]; 0.131 E-score in [6]. The binding signal in assay [7] was 0.0581 E-score; in assay [8], 0.0987 E-score; in [9], 0.442 E-score; in assay [10], 0.17 E-score; in [11], 0.155 E-score; in assay [12], 0.173 E-score.

Consider CACGGCAA, for which the binding signal in assay [1] turned out to be 0.457 E-score; in assay [2], 0.0683 E-score; in [3], 0.471 E-score; in assay [4], 0.44 E-score; in [5] it was 0.364 E-score; in [6] it was 0.456 E-score. The binding signal came out at 0.36 E-score in assay [7]; 0.256 E-score in [8]; 0.0895 E-score in assay [9]; 0.123 E-score in assay [10]; 0.456 E-score in [11]; 0.444 E-score in [12].

With TAGCGTAA, the binding signal in assay [1] came out at 0.453 E-score; in assay [2], 0.123 E-score; in [3] it was 0.0774 E-score; in assay [4] it was 0.173 E-score; in [5] it was 0.281 E-score; in [6], 0.454 E-score. For the same sequence, the binding signal was determined as 0.221 E-score in assay [7]; 0.412 E-score in assay [8]; 0.492 E-score in [10]; 0.297 E-score in assay [11]; 0.347 E-score in assay [12].

(Values after paper PMC4081100, “A DNA-binding-site landscape and regulatory network analysis for NAC transcription factors in Arabidopsis thaliana”.)
